Results from PubChem BioAssay AID540335 (Broad Institute, 2011).
About 270 (21%) of roughly 1,300 compounds were called active. The list is a sample of the results. Potency and affinity values are given separately. Values without a mark were called inactive.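 How the source made its calls: active means dose-dependent rise or fall in viability, either side of zero, with half-maximal concentration at or below a set limit; inconclusive means flat curve at 30 to 70% viability loss, or poor fit; inactive means flat within 30% either way, or potency beyond limit.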

experiment: A375 melanoma cell viability reduction, dose response, counter-screen for MITF modulator project, cherry-pick samples, set 2 (AID 540335); conditions: CellTiter-Glo ATP luminescence, 24 h; series mostly up to 35 µM; activity change, negative = decreased viability: at the top concentration;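 further: A375 human melanoma cells which do not depend on MITF; 0% = median of neutral control wells and 100% = double that signal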

SMILES	activity change, negative = decreased viability [%]
Cn1cccc1C(=O)NC(=O)COC(=O)c1ccc(S(C)(=O)=O)c([N+](=O)[O-])c1	11.1
CS(=O)(=O)c1ccc(C(=O)OCC(=O)NCc2cccs2)cc1[N+](=O)[O-]	17.8
O=C(CCl)N1N=C(c2ccco2)CC1c1cccs1 (centres undefined)	-31.6
CC(C)C(=O)N1CCN(c2ccc(NC(=O)c3ccc([N+](=O)[O-])o3)cc2Cl)CC1	29.3
CCCCC[n+]1ccn(C2=C([O-])c3ccccc3C(=O)/C2=N\S(=O)(=O)c2ccccc2)c1	-11
O=C(Nc1ccc2c(c1)OCCO2)c1coc2ccccc2c1=O	-0.104
COc1cc(CN2CCC(C(N)=O)CC2)ccc1OCc1ccccc1	0.046
COc1cc(CN2CCC(C(=O)NCCC(C)C)CC2)ccc1OCc1ccccc1	5.82
CCN1CCc2c(sc(NC(=O)c3ccc(S(=O)(=O)N4CCCC4)cc3)c2C(=O)NC)C1	-9.91
Cc1ccc(NC(=O)c2cc(N3C(=O)C=CC3=O)ccc2N2CCOCC2)cc1	-16.9
O=C(Nc1ccc(S(=O)(=O)NC2=NCCCCC2)cc1)c1ccc([N+](=O)[O-])s1	-24.7
Cc1ccc2sc(N(CCCN(C)C)C(=O)c3ccc(S(=O)(=O)N(C)C4CCCCC4)cc3)nc2c1C	-39.9
Cc1ccc2nc(NC(=O)CCCC(=O)O)sc2c1	12
COc1ccc(S(=O)(=O)N2CCCCC2)cc1NC(=O)c1ccc([N+](=O)[O-])o1	-19.1
Cn1c(SCC(=O)N/N=C/c2ccc([N+](=O)[O-])s2)nnc1-c1ccccc1	-30.7
CC(=O)OCCCNc1cc(Sc2ccc(Cl)cc2)c2nonc2c1[N+](=O)[O-]	-14.9
CCN1CCCC1CNC(=O)c1ccc2c(c1)NC(=O)/C(=C\c1ccc(OC)c(OC)c1)S2 (centres undefined)	0.004
CCN1CCCC1CNC(=O)c1ccc2c(c1)NC(=O)/C(=C\c1ccc(C)cc1)S2 (centres undefined)	-95.9
COc1cccc(/C=C2/Sc3ccc(C(=O)NCCN4CCCC4)cc3NC2=O)c1	-4.96
O=C1Nc2cc(C(=O)NCCN3CCCCCC3)ccc2S/C1=C\c1ccccc1	-25.8
COC(=O)[C@@H]1C[C@]2(OC(=O)c3ccccc3)C=CC(=O)C[C@@H]2N1C(=O)OCc1ccccc1	5.93
COc1ccccc1NS(=O)(=O)c1cccc(C(=O)N/N=C/c2ccc([N+](=O)[O-])o2)c1	-30.3

SMILES	activity change, negative = decreased viability [%]
Cc1ccccc1OCC(=O)N/N=C/c1ccc([N+](=O)[O-])o1	-16.2
O=C(COc1ccccc1)N/N=C/c1ccc([N+](=O)[O-])o1	-8.29
C=Cc1ncc(OC)c2c1[nH]c1ccccc12	14.5
O=[N+]([O-])c1cccc2c(N3CCCC3)ccnc12	-26.5
CCN1CCN(c2ccc(NC(=O)c3ccc([N+](=O)[O-])o3)cc2Cl)CC1	-0.148
O=C(C[n+]1cccc2ccccc21)c1ccc([N+](=O)[O-])cc1	-6.09
Cc1cc(C)n(-c2ccc(C(=O)Nc3ccc(C)c(S(=O)(=O)N4CCOCC4)c3)cc2)n1	-12.6
CS(=O)(=O)c1nc(-c2ccc(F)cc2)cc(C(F)(F)F)n1	38.8
CCn1c(/C=C/N(C)c2ccccc2)[n+](CC)c2ccc(Cl)cc21	-36.6
CCOC(=O)c1ccc2c(c1)n(CC)c(/C=C/N(C)c1ccccc1)[n+]2CC	-19.5
Oc1cc(NCCN2CCOCC2)cc2cccnc12	-26.1
O=C(N/N=C\c1cc(Br)ccc1O)c1ccc(S(=O)(=O)N2CCCCC2)cc1	-15.3
O=C(N/N=C/c1cc(Cl)ccc1O)c1ccncc1	-31
O=C1c2cc(F)ccc2-n2c1nc1ccccc1c2=O	-37.3
CCOC(=O)CSC1=NC(=O)/C(=C\c2ccc(Cl)cc2)S1	-2.2
O=C(N/N=C/c1ccc(F)cc1)c1c(O)c2ccccc2[nH]c1=O	-19.2
O=C1/C(=C/c2ccccc2[N+](=O)[O-])COc2ccccc21	116
Cc1ccc(-c2cn(-c3ccc(SC(F)F)cc3)c3[n+]2CCC3)cc1	-14.1
O=c1c(Cl)c2oc3ccccc3nc-2c2ccccc12	-8.83
COc1cccc(-c2nnc3n2N=C(C(C)(C)C)CS3)c1	-24.4
O=C(CCl)Nc1ccc(-c2ccccc2)cc1	-39.9
COc1ccc(S(=O)(=O)N(C(C)=O)c2ccc(OC(C)=O)c3ccccc23)cc1[N+](=O)[O-]	-31.6

SMILES	activity change, negative = decreased viability [%]
CS(=O)(=O)c1ccc2nc(NC(=O)c3ccccc3)sc2c1	-10.8
CC1=C/C(=N\NC(=S)Nc2cccnc2)CC(C)(C)C1	-15.5
O=C(CCl)Nc1cccc(-c2cnc3ccccc3n2)c1	-29.9
Nc1nc2ccccc2n1/N=C/c1ccc([N+](=O)[O-])s1	-21
CC1CN(C(=O)CCC(=O)NCCCN2CCC(Cc3ccccc3)CC2)c2cc(Cl)ccc2O1 (centres undefined)	-37.2
Clc1ccc(-c2c[n+](Cc3cccc(Cl)c3)c3n2CCC3)cc1	3.73
COc1ccc(C(=O)NCCSc2ccccc2C)cc1	-8.17
COc1ccc(/C=C2\Sc3ccc(C(=O)NCCN4CCCCCC4)cc3N(C)C2=O)cc1	-19.8
Nc1c(N(CCC2=CCCCC2)C(=O)COc2ccc([N+](=O)[O-])cc2)c(=O)[nH]c(=O)n1Cc1ccccc1	-29
CN1CCN(c2ccc(NC(=O)c3ccc([N+](=O)[O-])o3)cc2Cl)CC1	-1.44
CN1CCN(c2ccccc2NC(=O)c2ccc([N+](=O)[O-])o2)CC1	-26.5
CC(=O)SC(C[N+](=O)[O-])c1cn(C(C)=O)c2ccccc12 (centres undefined)	22.6
CC(C)(C)C(=O)Cn1ncc(Cl)c(Cl)c1=O	55.4
C=C1C(=O)O[C@@]23[C@H]1CC[C@@H](C)[C@@H]2CC[C@@]1(C)O[C@@H]31	2.09
CCCC(=O)N1CCN(c2ccc(NC(=O)c3ccc([N+](=O)[O-])o3)cc2)CC1	11.4
CCN(CC)CCNC(=O)c1ccc(NC(=O)c2cccc(S(=O)(=O)N3c4ccccc4CC3C)c2)cc1 (centres undefined)	-12.4
O=C(/C=C/c1ccc(Cl)c([N+](=O)[O-])c1)c1ccc(O)cc1	24.9
O=C(Nc1ccc(N2CCN(C(=O)c3ccc(Cl)cc3)CC2)cc1)c1ccc([N+](=O)[O-])o1	20.7
O=C(N/N=C/c1ccc([N+](=O)[O-])s1)c1ccccc1Br	-17.8
COc1cc(NC(=O)c2ccc([N+](=O)[O-])o2)ccc1NC(=O)c1cccs1	-28.9
